# Data as given in the supplement of paper PMC10338343.
# ± gives the standard deviation.
# What was measured:
# [1] = test system: MILI (PIWIL2) piRISC loaded with piRNA #1 (26 nt); assay: pre-steady-state target cleavage rate (min^-1); guide: piRNA #1 5'p-UGAGGUAGUAGGUUGUAUAGUAUCCA; higher = faster piRNA-guided slicing of the target; conditions: auxiliary factor: 500 nM mouse GTSF1
# Procedure, shortened: (§1)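 Active affinity-purified piRISC (1 nM) loaded with one synthetic guide was mixed with a transcribed, DNA-blocked target RNA library (0.1 nM), with or without 500 nM GTSF1 partner protein, in HEPES–potassium acetate buffer at 33 °C for 0–8 or 0–960 min. Uncleaved targets were sequenced, normalised to depth and to weakly complementary targets, and pooled across three trials, with k3 capped at 0.0001 min^-1. The pre-steady-state cleavage rate was determined with a burst-and-steady-state fit.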
# [2] = test system: EfPiwi piRISC loaded with piRNA #1 (26 nt); assay: pre-steady-state target cleavage rate (min^-1); auxiliary factor: 500 nM Ephydatia muelleri Gtsf1; guide: piRNA #1 5'p-UGAGGUAGUAGGUUGUAUAGUAUCCA; MIWI and MILI are mouse PIWI proteins and EfPiwi is from a freshwater sponge; tags in brackets are library labels; higher = faster piRNA-guided slicing of the target
# Procedure, shortened: as §1
Sequence,pre-steady-state target cleavage rate [1],pre-steady-state target cleavage rate [2]
GGAGACCUUACUAGUACAACCUACUACCUCA,0.0945 ± 0.0095,0.00695 ± 0.0046
GGAGUGGUUACUAUACAAGCUACUACCUCA,0.213 ± 0.016,0.00582 ± 0.0018
GGAGAGGAUACAUAACAACCUACUACCUCA,0.123 ± 0.011,0.00445 ± 0.004
GGAGUGGAUACUAUACAUCGUACUACCUCA,0.0624 ± 0.0061,0.0051 ± 0.0023
GGAGACCUAUCUAUACAUCCUAGUACCUCA,0.0489 ± 0.012,0.00398 ± 0.0038
GGAGACCAUACUAUACAACCUACUAUCCUCA,0.219 ± 0.019,0.00375 ± 0.0028
GGAGACGAUACUAUACAACCUACUACGUCA,0.081 ± 0.012,0.00658 ± 0.002
GGAGACGAUACUAUACAAGCUACAACCUCA,0.211 ± 0.018,0.00442 ± 0.0022
GGAGUGGAUACUAUACAACGAACUACCUCA,0.00366 ± 0.0017,0.00257 ± 0.0018
GGAGACGAUACUAAACAACCUACUUCCUCA,0.0843 ± 0.021,0.00245 ± 0.0022
GGAGACCUAUGAAUCACAACCUACUACCUCA,0.0111 ± 0.0034,0.00389 ± 0.0034
GGAGUCGAUACUAUACAACCUACUACGUCA,0.0797 ± 0.0078,0.00643 ± 0.0028
GGAGACCUAUGUAUACAACCUACUACCUCCA,0.0928 ± 0.016,0.00535 ± 0.004
GGAGUGGAUACUAUACAACACUACUACCUCA,0.00621 ± 0.0026,0.00629 ± 0.003
GGAGAGGAUACAUACAACCUACUACCUCA,0.137 ± 0.016,0.0103 ± 0.005
GGAGACCUUACUAUACAACCUACUCCCUCA,0.0992 ± 0.015,0.00342 ± 0.0031
GGAGACCUUACUAUACAACCUACUACACUCA,0.15 ± 0.022,0.0028 ± 0.0026
GGAGACCAUACUAGACAACCUACUACCUCA,0.151 ± 0.014,0.0249 ± 0.01
GGAGACCUUACUAUAGAACCUACUACCUCA,0.125 ± 0.015,0.00324 ± 0.0026
GGAGACCUUACUAUACAACCUAGUACCUCA,0.0616 ± 0.011,0.00384 ± 0.0019
